Out of some 360,000 compounds screened, about 17,000 (4.7%) were called active. Another 5% or so got no clear call; they are omitted. This is one part of a sample in which actives are shown more often than they occur. Values without a mark were called inactive. No stated cut-off is given here; in the data, active means activity change below about -50%; inconclusive means mostly about -30% to -49%; inactive means weaker than that.
On the % scale 0 is the no-effect control and ±100 the full control effect.

A short description of the assay: qHTS for Inhibitors of Inflammasome Signaling: IL-1-beta AlphaLISA Primary Screen. The note with it: THP-1 LPS/ATP IL-1B secretion, 16 h; at 57.5 µM, stronger effect = lower value. An outline of the steps:
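Secreted IL-1B measured by AlphaLISA bead assay after 16 h compound exposure of THP-1 cells; compounds (final up to 57.5 uM) added 1 h before LPS (250 ng/mL) and ATP (1.25 mM) stimulation; lower signal means less secretion.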
Take `COCC(C)NC(=O)CSc1nc2nn(-c3ccccc3)c(=O)c-2c2n1CCCCC2` (configuration not stated): the activity change was -2.5%.
On to `Nc1nnnn1/N=C/c1cc([N+](=O)[O-])ccc1O`, for which the activity change is 0%.
On to `Cc1ccc(C(=O)CSc2ccccc2C(=O)O)cc1`, for which the activity change is 5.18%.
For `CCN1/C(=C/C(=S)Nc2ccccc2)Sc2ccccc21`, the activity change is -101% (active).
The result for `CC(C)C[C@@H](CO)N1CCN(Cc2ccc(O)cc2)CCC1=O` reads 0%; that for `CCN(CC)C(=O)C1CCCN(Cc2cccc(Cl)c2)C1` (configuration not stated), -7.01%; that for `OCC(O)C1OCOC(C(O)CO)C1O` (configuration not stated), -2.84%.
The result for `CCCCCc1c(C)nc(N2CCN(Cc3ccc4c(c3)OCO4)CC2)[nH]c1=O` reads -0.641%; that for `O=c1[nH]c(NCCO)nnc1Cc1ccc(Cl)cc1`, -0.873%; that for `Cn1c(=O)[nH]c2c(c(C(=O)O)nn2C)c1=O`, -10.6%.
The result for `Cc1ccc(N(Cc2cc(=O)[nH]c3ccccc23)C(=O)CCl)cc1` reads -99.5% (active).
As for `C=CCN1C=C(C(=O)c2ccccc2)C(=O)CC1`, the activity change was 14%.
As to `CCN(CC(=O)Nc1ccc(NC(C)=O)cc1)C(=O)C1CC(=O)N(c2ccc3c(c2)OCCO3)C1` (configuration not stated), the activity change is -4.3%.
As to `O=C1CCC/C(=N\NC(=O)NC2CCCCC2)C1`, the activity change is -10.6%.
The figure for `COc1ccc(/C=C2/SC(=O)N(CCCCCC(=O)Nc3ccccc3C(=O)O)C2=S)cc1` is 34.4%; for `OCCNc1nc(Nc2ccc(Cl)c(Cl)c2)nc2ccccc12` it is -92.5% (active).
Take `N#C/C=C\Oc1ccc(Cl)cc1N`: the activity change was -9.78%.
Turning to `O=C1NCC(Nc2ccccc2)C(=O)N1` (configuration not stated), the activity change is 11.9%.
The figure for `CC1CC(C)CN(c2ccc(S(=O)(=O)N3CCOCC3)cc2)C1` (configuration not stated) is -9.62%; for `Cc1ccn(CC(=O)NC2CCCN(Cc3ccccc3F)C2)n1` (configuration not stated) it is -22.3%.
Consider `CC12CCC(=O)N1C(C(=O)NCCN1C(=O)S/C(=C\c3ccccc3F)C1=O)CS2` (configuration not stated), for which the activity change is -53.4% (active).
As for `CCOc1ccc(NC(=O)CN(C)C(=O)c2c(C)noc2C)cc1OCC`, the activity change is 2.67%.
`COc1cc(-c2nnc(NC(=O)CS(=O)(=O)c3ccc(Cl)cc3)o2)cc(OC)c1OC`: the activity change is -11%.
The figure for `Cc1nnc(NC(=O)c2ccc3nccnc3c2)s1` is -17.3%; for `CCCCCCCCCCCCN1C(=O)CSC1c1cccnc1` (configuration not stated) it is -56.2% (active).
Take `Cc1onc(C(=O)Nc2ccc3c(c2)OCO3)c1[N+](=O)[O-]`: the activity change is -7.05%.
Turning to `CC(=O)Oc1ccc(-c2nc3c(C)cccc3c(=O)o2)cc1`, the activity change was 24.4%.
On to `CCOC(=O)c1sc(NC(=O)CCN2CCOCC2)c(C(=O)OCC)c1C`, for which the activity change is 0%.
On to `O=C(NCc1cccnc1)c1cccc(-c2cc3ccccc3oc2=O)c1`, for which the activity change is -3.38%.
On to `CN(C(=O)CSc1nc(C2CC2)nc2ccccc12)c1nc(-c2ccccc2)cs1`, for which the activity change is -16.2%.
The result for `Cc1coc2c(O)cc3c(c12)OC1(N2CCCCC2)C(=O)NCCCC31` (configuration not stated) reads -99.3% (active).
Regarding `CC(C)C(=O)Nc1ccc(C(=O)NNC(=O)c2cccs2)cc1`, the activity change was 7.36%.
The result for `Cc1nc(SCC(=O)c2ccccc2)c([N+](=O)[O-])[nH]1` reads 23.3%.
With `NS(=O)(=O)c1ccc(CNC(=O)c2cccc(Oc3ccccc3)c2)cc1`, the activity change was -74.2% (active).
As to `O=C1Nc2ccccc2NC(c2ccc3c(c2)OCO3)=C1N(Cc1ccc(F)cc1)C(=O)c1ccco1`, the activity change is -23.7%.
The result for `CCOC(=O)c1c(C(C#N)C#N)cc(C)nc1C` reads 17.2%; that for `CS(=O)(=O)N(CC(=O)N1CCCC1)Cc1ccccc1`, 4.88%.
The result for `Cc1ccnc(-n2sc3ccccc3c2=O)n1` reads -95.9% (active); that for `COc1cccc(-c2cnc3c(NC(C)=O)cc(-c4cccc(NC(C)=O)c4)cn23)c1`, 10.8%; that for `Fc1ccc(N2N=C(c3cccs3)CC2c2ccco2)c(F)c1` (configuration not stated), 5.22%.
Regarding `Cc1[nH]c(=O)c(C(=O)/C=C/c2ccccc2)c2c1CCCC2`, the activity change is -98.3% (active).
As for `Cn1c2c(c(=O)n(C)c1=O)C(c1cccc(F)c1)C(C#N)=C(N)O2` (configuration not stated), the activity change is 5.24%.
For `Cc1ccc2c(C)c(C(=O)N3CCN(c4ccncc4)CC3)oc2c1C`, the activity change is -52.1% (active).
Regarding `O=C(/C=C\c1ccc2c(c1)OCO2)NC1(C(=O)Nc2ccc3c(c2)OCCO3)CCCCC1`, the activity change was -1.03%.
Take `COC(C[C@@H]1O[C@@H]1C(=O)[C@H](C)OCc1ccccc1)OC`: the activity change is 8.19%.
With `O=C1C(Cl)=C(Oc2ccccc2)C(=O)c2ccccc21`, the activity change was -18%.
Take `Cc1ccc(C(=O)N2CCCc3ccccc32)c(Cl)c1`: the activity change is 64.5%.
As for `Fc1ccc(NC(=S)N2CCc3[nH]c4ccccc4c3C2)cc1`, the activity change was 11.5%.
For the molecule `COc1ccc(CNC2CCCCC2)cc1`, the activity change was -4.21%.
Regarding `C[C@@H]1CN([C@H](C)CO)C(=O)c2cc(Br)cnc2O[C@@H]1CN(C)Cc1cncnc1`, the activity change is -0.234%.
The figure for `Cc1cc(C)cc(Oc2nc3c(C)cccn3c(=O)c2/C=C(\C#N)C(=O)NC2CCS(=O)(=O)C2)c1` (configuration not stated) is -109% (active).
Consider `COc1ccc(-c2cc(C(=O)Nc3ccccc3O)c3ccccc3n2)cc1`, for which the activity change is -84.2% (active).
As for `Cc1ccc(-c2nc(C)sc2CC(=O)OCC(=O)Nc2c(F)cccc2F)cc1`, the activity change is 8.31%.
As to `Cc1ccc(S(=O)(=O)N2CCN(C(=O)COC(=O)c3c(C)cc(C)cc3C)CC2)c(C)c1`, the activity change was -9.93%.
For `CN(c1ccccc1)S(=O)(=O)c1cccc(NC(=O)Cc2ccc(Cl)cc2)c1`, the activity change is -55.5% (active).
For `CCN(CC)S(=O)(=O)c1cc(C(=O)Nc2cc(S(=O)(=O)N3CCOCC3)ccc2N2CCCC2)ccc1F`, the activity change is -10.4%.
As to `CC1CN(CCOc2ccccc2[N+](=O)[O-])CC(C)O1` (configuration not stated), the activity change was 7.14%.
For `CC(C)(C)CC(=O)Nc1nnc(SCC(=O)NCc2cccs2)s1`, the activity change is -5.2%.
The figure for `Oc1[nH]c2ccccc2c1N=Nc1c(F)c(F)c(F)c(F)c1F` is -7.81%; for `COc1cc(C(=O)OCC(=O)N(CC(C)C)C2CCS(=O)(=O)C2)ccc1OCC(C)C` (configuration not stated) it is -19.9%; for `CCc1cc2c(NC(Cc3ccccc3)C(=O)O)ncnc2s1` (configuration not stated) it is 0%.
Take `O=C(c1cn2ccccc2n1)N1CCc2c([nH]c3ccccc23)C1c1ccccn1` (configuration not stated): the activity change was -15.2%.
Turning to `CCc1nc2ccc(C(=O)N3CCC(O)(Cc4ccccc4)CC3)cn2c1N(C)C(=O)Cc1ccccc1`, the activity change was 1.17%.
For the molecule `CCOc1nc(NCCN2CCOCC2)nc(Nc2ccc(C)cc2)n1`, the activity change was -27.7%.
On to `COc1ccc(CSc2nnnn2-c2ccc(O)cc2)cc1F`, for which the activity change was -64.2% (active).
The entry for `O=C(Nc1ccc(S(=O)(=O)Nc2ccccn2)cc1)c1ccccc1` is “inactive”.
Consider `O=C(Nc1ccn(CCCNCc2ccc3[nH]ccc3c2)c(=O)n1)OCc1ccccc1`, for which the activity change was -20.2%.
With `CC(=O)Nc1ccc(NC(=O)COC(=O)c2ccccc2C(=O)c2ccccc2)cc1`, the activity change was -29.6%.
The figure for `CCOC(=O)[C@]12CCC=C1N(CCC1=CCCCC1)C(=O)[C@H](CC(=O)NCc1ccc(C)o1)C2` is 13.9%; for `c1ccc(C[C@H]2CNCCN2CCC23CC4CC(CC(C4)C2)C3)cc1` it is -74.5% (active); for `CC(CN1CCC(n2nccc2NC(=O)C2CCCC2)CC1)c1ccccc1` (configuration not stated) it is -14%.
The result for `O=C(Nc1cccc(Br)c1)C1CC(=O)N(C2CCCC2)C1` (configuration not stated) reads 15.6%.
`COc1ccc(C(=O)OCC(=O)Nc2cc(C)on2)cc1F`: the activity change was 10.7%.
The result for `COCCCNC(=O)Cc1ccc(-n2c(C)nc3cccnc32)cc1` reads 22.7%; that for `O=C(COC(=O)C1CCCO1)Nc1nc(-c2ccc(F)cc2)cs1` (configuration not stated), -13.3%.
Take `COc1ccc(N2C(=O)C3C(C2=O)C(C(=O)c2ccccc2)N2CCCC32)cc1` (configuration not stated): the activity change is -82.1% (active).
The figure for `Cn1cccc1/C=N/NC(=O)c1ccc(OC(F)(F)C(F)F)cc1` is 81.3%; for `CCN1CCN(C(=O)CN(C)S(=O)(=O)c2ccc(OC)cc2)CC1` it is -5.95%; for `C[C@H]1CN([C@@H](C)CO)C(=O)CCCn2cc(nn2)CO[C@@H]1CN(C)S(=O)(=O)c1cccc(C#N)c1` it is 12.5%.
`COC[C@@H]1NS(=O)(=O)c2ccc(Br)cc2O[C@H]1c1ccccc1`: the activity change is 2.65%.
For `CCOc1cc(/C=N/O)ccc1OCc1ccccc1F`, the activity change was -8.72%.
In the case of `CCN(C[C@H]1N[C@@](Cc2ccccc2)(C(=O)OC)[C@H]2C(=O)N(Cc3ccccc3)C(=O)[C@@H]12)C(=O)c1ccc(C)cc1`, the activity change was -54.1% (active).
The figure for `CC(C)(C)OC(=O)NCCCCCNC(=O)c1nc[nH]c1C(=O)NCc1ccccc1` is 11%; for `CCCCCc1c(-c2cccc(Br)c2)ncn1CCc1ccccc1OC` it is -27.9%; for `Cn1cnnc1SCC(=O)Nc1ccc(N2CCOCC2)cc1` it is 19.7%.
With `Cc1cc(Nc2ccc(C(=O)N3CCCCC3)cc2)c2cccc(C)c2n1`, the activity change was -2.62%.
The figure for `Cc1c(C(=O)Nc2ccccc2)sc2nc3n(c(=O)c12)CCCCC3` is -7.47%; for `CCOc1ccc(Cl)cc1-c1cc(C(=O)NCc2cccs2)[nH]n1` it is -22.8%; for `Cc1cc(C)c(S(=O)(=O)N(C)CC(=O)NCC2CCCO2)c(C)c1` (configuration not stated) it is 4.54%.
In the case of `CN(Cc1ccccc1)C(=O)[C@@H]1CCCN1C(=O)[C@@H]1CCCN1C(=O)c1c(F)cccc1F`, the activity change is 32.8%.
As for `COc1ccc(-c2nn(-c3ccccc3)cc2CN2CCCO2)c(F)c1`, the activity change is -28.9%.
Turning to `COc1ccc(N2CCC(N3CCN(C)C(CCO)C3)CC2)cc1` (configuration not stated), the activity change is 15.4%.

These data come from PubChem BioAssay AID743279 (National Center for Advancing Translational Sciences (NCATS), 2014).
